Reference: PubChem BioAssay (NCI)
About 83,000 compounds went through this panel and 20% of them were active in at least one assay; those are over-represented in the sample as a whole.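 Note: values are percent growth. 100 is the growth of untreated cells, values between 100 and 0 indicate rising inhibition; between -100 and 0 indicates cell death.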 Values without a mark were called inactive. Active and inactive are the calls of the source. The calls were made as follows: active = growth percent below 10; inactive = the rest.

What was measured:
Experiment in all cases: NCI-60 one-dose screen, 48 h (100 = growth as untreated, 0 = no growth, -100 = all killed)
Settings in all cases: 10 µM unless noted
[1] = system: NCI-H23 lung
[2] = system: NCI-H226 lung
[3] = system: HOP-62 NSCLC
[4] = system: NCI-H460 lung
[5] = system: HOP-92 NSCLC
[6] = system: NCI-H522 lung
[7] = system: A549/ATCC NSCLC
[8] = system: 786-0 renal
[9] = system: COLO 205 colon
[10] = system: DU-145 prostate
[11] = system: K-562 leukemia
[12] = system: MALME-3M melanoma
[13] = system: MDA-MB-231 breast
[14] = system: RXF 393 renal
[15] = system: SF-268 CNS
[16] = system: SF-295 CNS
[17] = system: SF-539 CNS
[18] = system: UACC-257 melanoma
[19] = system: M14 melanoma

| Compound | growth [1] | growth [2] | growth [3] | growth [4] | growth [5] | growth [6] | growth [7] | growth [8] | growth [9] | growth [10] | growth [11] | growth [12] | growth [13] | growth [14] | growth [15] | growth [16] | growth [17] | growth [18] | growth [19] |
| --- | --- | --- | --- | --- | --- | --- | --- | --- | --- | --- | --- | --- | --- | --- | --- | --- | --- | --- | --- |
| CC(=O)O[C@H]1CC[C@]2(C)[C@H]3CC=C4[C@@H]5CC(C)(C)CC[C@]5(C(=O)NCCNCCNCCN)CC[C@@]4(C)[C@]3(C)CC[C@H]2C1(C)C | 86.5% | 91.4% | 87.5% | -56.3% (active) | 61.9% | 54.3% | 43% | -56.3% (active) | -93.1% (active) | 17% | -11.3% (active) | 73.5% | -42.9% (active) | 65.4% | 87.1% | 102% | 86.2% | 93.1% | 23.8% |
| Nc1ccc(S(=O)(=O)O)c2ccc(N=Nc3ccc(N=Nc4ccc(S(=O)(=O)O)cc4)c4ccccc34)c(O)c12 | 98% | 92.1% | 112% | 101% | 102% | 89.4% | 99.8% | 102% | 105% | 110% | 106% | 97.6% | 94.7% | 109% | 101% | 114% | 123% | 109% | 99.8% |
| COc1ccc(/C=C/C(=O)c2cc(O)ccc2O)cc1 | 95.8% | 94.5% | 114% | 96.6% | 70.6% | -23.6% (active) | 78.6% | 96.5% | 99% | 89.3% | 66.4% | 100% | 77.4% | 81.6% | 84.4% | 111% | 88.4% | 75.5% | 105% |
| O=C(CN(C(=O)Cn1c(=O)n2nnnc2c2ccccc21)c1ccccc1C(F)(F)F)Nc1ccc(C(F)(F)F)cc1 | 103% | 104% | 107% | 105% | 92.8% | 98% | 104% | 103% | 112% | 110% | 101% | 103% | 104% | 116% | 103% | 104% | 101% | 115% | 102% |
| O=C1C=CC(=O)N1c1ccc2c(c1)Cc1cc(F)ccc1-2 | 101% | 99.3% | 93.8% | 111% | 83.4% |  | 97.9% | 112% | 94% | 112% |  | 94.4% | 92.3% | 92.2% | 99.7% |  | 101% | 64.7% | 107% |
| O=C1C=C(OCC=C(Cl)Cl)C(=O)c2ccccc21 | 57.4% | 97.3% | 87.2% | 99.9% | 73.7% | 51.8% | 91.3% | 94.9% | 137% | 77.4% | 80% | 80.9% | 84.7% | 86.6% | 94.4% | 92.8% | 93.2% | 76.4% | 83.3% |
| Nc1ccc(-c2cc3c(NCc4ccccc4)ncnc3s2)cc1 | 66.6% | 65.9% | 92.1% | 90.7% | 85.5% | 72.5% | 70.9% | 79.2% | 108% | 55.8% | 61.8% | 91.3% | 86% | 74.2% | 86.9% | 83.5% | 86% | 85.8% | 103% |
| Brc1ccc(-c2csc(Nc3ccccn3)n2)cc1 | 58.8% | 73% | 85.4% | 91.5% | 73% | 78.2% | 91.3% | 88.5% | 107% | 109% | 57.1% | 76.3% | 86.3% | 118% | 115% | 99.9% | 102% | 105% | 96.9% |
| Cc1ccc(NC(=O)C2CCC(CN3CCN(C)CC3)CC2)cc1Nc1nccc(-c2cccnc2)n1 (configuration not stated) | 96.1% | 99.8% | 105% | 101% | 85.5% | 129% | 114% | 98.7% | 94.4% | 100% | 58.3% | 104% | 101% | 96% | 100% | 101% | 63.4% | 115% | 98.8% |
| CCN1CCN(c2nc(NCCCNc3ccnc4cc(Cl)ccc34)c3ccccc3n2)CC1 | 64.3% | 60.4% | 32.4% | 16.3% | 64.9% | -21.5% (active) | 18.8% | 30.7% | -22.9% (active) | 39.5% |  | -73.5% (active) | -10.8% (active) | 5.38% (active) | 55.1% | 22.7% | -74.4% (active) | -82.8% (active) | -87% (active) |
| O=C(N(c1ccccc1)c1ccccc1)n1ccc2nc(Cl)nc(Cl)c21 | 60.8% | 53.9% | 45.5% | 36.1% | 52.3% | 24.9% | 56.2% | 80.1% | 77.7% | 33.8% | 42.8% | 58.6% | 71.4% | 32.7% | 66.3% | 74.1% | 68% | 70.2% | 69.9% |
| Cc1cc(N2CCOCC2)nc(NCc2cc(Nc3ccnc4cc(Cl)ccc34)ccc2F)n1 | -32.9% (active) | 16.1% | -63% (active) | -65.7% (active) | -30.8% (active) | -61% (active) | -49.4% (active) | -93.7% (active) | -70.9% (active) | -57.6% (active) | -4.96% (active) | -73.7% (active) | -78.3% (active) | -92.4% (active) | -52.5% (active) | -84.4% (active) | -80.4% (active) | -68.3% (active) | -83.7% (active) |
| COc1ccc2nc(NC(=O)CSc3nnc4n3S(=O)(=O)c3ccccc3N4c3ccccc3)sc2c1 | 87.4% | 101% | 94.7% | 104% | 46.6% | 64.5% | 44.8% | 101% | 96.1% | 99.3% | 113% | 89.7% | 77.7% | 23% | 71.9% | 73.2% | 94.3% | 103% | 100% |
| CC1=NN(c2nc(-c3ccc(Cl)cc3)c(C#N)c(N3CCOCC3)n2)C(=O)C1 | 80.7% | 89.8% | 87% | 99.1% | 6.28% (active) | 78.9% | 101% | 49.1% | 104% | 102% | 101% | 42% | 91.9% | 43.4% | 91.1% | 103% | 97.9% | 99.9% | 90% |
